# A number with no mark means an inactive call. Records with an inconclusive call do not appear. A call without a number means that no potency is given here. The source made the active and inactive calls. Unless noted, calls come from the whole dose curve; as a rule, active = well fitted curve in the direction sought with a large enough effect in the repeat runs; inconclusive = weak or mixed curves; inactive = no such curve, though single readings can be large; an effect the other way counts as inactive or inconclusive.
# Columns and labels:
# [1] = qHTS assay to identify small molecule agonists of the hypoxia (HIF-1) signaling pathway - cell viability counter screen (AID 1224844; calls by dose curve; note: nearly all actives have a fitted effect of over 50% in size; note: potency is the fitted concentration of half-maximal effect); conditions: HRE-bla ME-180 viability, CellTiter-Glo luminescence, 17 h; series mostly up to 76.8 µM
# Method in brief: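 HRE-bla ME-180 cells in medium with 0.5% dialyzed FBS were preincubated 5 hrs at 37C, exposed to compounds for 17 hrs, then viability was read as CellTiter-Glo luminescence after 30 min at room temperature, in the reporter wells.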
# [2] = qHTS assay to identify small molecule agonists of H2AX (AID 1224845; active = well fitted activation curve with a large enough effect in the signal ratio in the repeat runs, not every such curve was filed as active; the % refers to the signal ratio); conditions: CHO-K1 phospho-H2AX Ser139 HTRF, 3 h; series mostly up to 154 µM
# Method in brief: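 Wild-type CHO-K1 cells, plated overnight, exposed 3hr at 37C to 15 concentrations (0.76% DMSO final). Lysed, then HTRF anti-pH2AX (S139) cryptate and anti-H2AX-d2 antibodies, 24 hr room temperature; 665/620 nm emission read.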
# [3] = qHTS assay to identify small molecule agonists of H2AX - cell viability counter screen (AID 1224847; calls by dose curve; note: nearly all actives have a fitted effect of over 30% in size; note: potency is the fitted concentration of half-maximal effect); conditions: CHO-K1 viability, CellTiter-Glo luminescence, 3 h; series mostly up to 154 µM
# Method in brief: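 After overnight plating of 1000 CHO-K1 cells per well, a 15-concentration compound series was applied for 3 hr at 37C. Luminescence from CellTiter-Glo, read following 30 min at room temperature, reflected cell viability.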
# [4] = qHTS RealTime-Glo MT Cell Viability Assay in HepG2 cells - 24 hour (AID 1224867); conditions: RealTime-Glo luminescence; series mostly up to 76.8 µM; note: nearly all actives have a fitted effect of over 50% in size
# Method in brief: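 Tox21 10K library screened in qHTS format on HepG2 cells carrying RealTime-Glo reagents. Compounds were added after a 5 h preincubation, and the luminescent signal from continuous culture was measured repeatedly during 40 h treatment.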
# [5] = qHTS RealTime-Glo MT Cell Viability Assay in HEK293 cells - 32 hour (AID 1224868); conditions: RealTime-Glo luminescence; series mostly up to 76.8 µM; note: nearly all actives have a fitted effect of over 50% in size; note: potency is the fitted concentration of half-maximal effect
# Method in brief: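 Luminescence generated by NanoLuc from substrate produced by living HEK293 cells served as the viability signal. Each value reflects the reading at its stated time point during continuous 40 h compound exposure at 37 C.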
# [6] = A CellTox Green Cytotoxicity Assay to monitor cytotoxicity in HEK293 cells - 0 hour (AID 1224869); conditions: CellTox Green fluorescence; series mostly up to 76.8 µM; note: nearly all actives have a fitted effect of over 50% in size
# Method in brief: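 HEK293 cells premixed with CellTox Green dye were seeded at 600 cells/well and left 5 h at 37 C/5% CO2 before pin transfer of 23 nL compound in DMSO. Fluorescence from dye bound to dead-cell DNA was read during 40 h treatment.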
# [7] = qHTS RealTime-Glo MT Cell Viability Assay in HepG2 cells - 40 hour (AID 1224870); conditions: RealTime-Glo luminescence; series mostly up to 76.8 µM; note: nearly all actives have a fitted effect of over 50% in size
# Method in brief: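 HepG2 cells (600/well) mixed with RealTime-Glo MT reagent, settled 5 h at 37 C/5% CO2 before compound addition. Nonlytic NanoLuc luminescence from viable-cell prosubstrate reduction read repeatedly during 40 h treatment at 37 C.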
# [8] = qHTS assay to identify small molecule agonists of the hypoxia (HIF-1) signaling pathway (AID 1224846; active = well fitted activation curve with a large enough effect in the signal ratio in the repeat runs, not every such curve was filed as active; the % refers to the signal ratio); conditions: HRE-bla ME-180 cells, beta-lactamase ratio, 17 h; series mostly up to 76.8 µM
# Method in brief: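 HRE-bla ME-180 cells (beta-lactamase reporter under hypoxia response element) were plated at 2,000 cells/well in medium with 0.5% dialyzed FBS, rested 5 hrs, then given compounds in DMSO for 17 hrs at 37C, 5% CO2. Reporter induction was read with CCF4-AM FRET substrate.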
# [9] = qHTS assay to identify small molecule antagonists of the estrogen related receptor (ERR) signaling pathway from Tox21 library (AID 1224848); conditions: ERR reporter cell line, luciferase antagonist mode, 18 h; series mostly up to 92.4 µM; note: nearly all actives have a fitted effect of over 50% in size; note: potency is the fitted concentration of half-maximal effect
# Method in brief: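 Luminescent reporter read-out (ONE-Glo) from NTP's ERR cell line after 18 h treatment at 37 C with DMSO-dissolved Tox21 compounds; cells pre-plated 6 h beforehand at 2,000 per well.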
# [10] = qHTS assay to identify small molecule agonists of the estrogen related receptor (ERR) signaling pathway from Tox21 library (AID 1224849; calls by dose curve; note: nearly all actives have a fitted effect of over 15% in size); conditions: ERR reporter cell line, ONE-Glo luciferase, 18 h; at 92.4 µM (top of the series) unless noted
# Method in brief: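 ERR reporter cell line (NTP) seeded, rested 6 h at 37 C/5% CO2, then pinned with Tox21 compounds in DMSO. After 18 h at 37 C, ONE-Glo luciferase luminescence was read following 30 min at room temperature.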
SMILES,Potency [1],Potency [2],Potency [3],Potency [4],Potency [5],Potency [6],Potency [7],outcome [8],Potency [9],"activity change, positive = activation [10]"
CC(C)(C)NCC(O)COc1cccc2c1C[C@H](O)[C@H](O)C2 (stereo partly specified),inactive,inactive,inactive,inactive,inactive,inactive,inactive,,,
COc1ccc(-c2cc(=S)ss2)cc1,inactive,inactive,inactive,inactive,,inactive,inactive,,,
Cc1c(C2(c3cc(Br)c(O)c(Br)c3C)OS(=O)(=O)c3ccccc32)cc(Br)c(O)c1Br,16.9 µM (active),,9.77 µM (active),inactive,inactive,inactive,inactive,inactive,11.8 µM (active),-68%
O=C(Oc1ccccc1)c1ccc2ccccc2c1O,inactive,inactive,,inactive,,inactive,inactive,inactive,inactive,116% (active)
Cc1ccc(Nc2c(F)cccc2Cl)c(CC(=O)O)c1,inactive,,inactive,inactive,inactive,inactive,inactive,inactive,inactive,-14.1% [at 42.5 µM]
CCN(CC)CCOC(=O)C(c1ccccc1)c1ccccc1,inactive,inactive,inactive,inactive,inactive,inactive,inactive,,,
Cc1ccc(N(CC2=NCCN2)c2cccc(O)c2)cc1,inactive,inactive,inactive,inactive,,inactive,inactive,,,
CC(=O)Oc1cccc(O)c1,inactive,,inactive,inactive,inactive,inactive,inactive,inactive,inactive,5.58% [at 42.5 µM]
CN1CCCN(C(c2ccccc2)c2ccc(Cl)cc2)CC1 (stereo unspecified),21.3 µM (active),inactive,,,,inactive,,,,-29.3% [at 42.5 µM]
CC(CN(CCN(CC(C)OCCO)CC(C)OCCO)CC(C)OCCO)OCCO (stereo unspecified),inactive,inactive,,,23.7 µM (active),inactive,inactive,inactive,,
CCN(CC)c1cccc(O)c1,inactive,,inactive,inactive,inactive,inactive,inactive,inactive,inactive,2.77%
CCCc1nc2c(C)cc(-c3nc4ccccc4n3C)cc2n1Cc1ccc(-c2ccccc2C(=O)O)cc1,inactive,inactive,inactive,inactive,,inactive,inactive,,,
CC(C)COC(=O)COc1cc(Cl)c(Cl)cc1Cl,inactive,,inactive,inactive,inactive,inactive,inactive,inactive,inactive,-0.133%
CCCCCCCC/C=C\CCCCCCCC(=O)OCCO,inactive,inactive,inactive,,inactive,inactive,inactive,inactive,,
CNS(=O)(=O)c1cc(C(=O)N2CCC(CCN3C4CCC3CC(n3c(C)nc5ccccc53)C4)(c3cccc(F)c3)CC2)c(Cl)cc1F (stereo unspecified),3.89 µM (active),inactive,inactive,,,inactive,,,,
C=C(C)c1ccccc1,inactive,inactive,inactive,inactive,inactive,inactive,inactive,,,
CC(C(=O)O)c1ccc(C(=O)c2cccs2)cc1 (stereo unspecified),inactive,inactive,inactive,inactive,,inactive,inactive,,,
O=C(O)c1cccc(C[C@@H]2COc3ccc(OCc4nc5cc(F)ccc5s4)cc3[C@@H]2O)c1,inactive,inactive,,inactive,inactive,inactive,inactive,inactive,,
CC(=O)OCC1=C(C(=O)O)N2C(=O)[C@@H](NC(=O)CSc3ccncc3)[C@H]2SC1,inactive,inactive,inactive,inactive,,inactive,inactive,,inactive,0.532% [at 42.5 µM]
CC[C@@H](CO)NCCN[C@@H](CC)CO,inactive,inactive,inactive,inactive,,inactive,inactive,,inactive,0.599% [at 42.5 µM]
O=C(O)CCCc1c[nH]c2ccccc12,inactive,inactive,,inactive,inactive,inactive,inactive,inactive,inactive,11.9%
COc1cc(NCc2ccc3nc(N)nc(N)c3c2C)cc(OC)c1OC,inactive,,0.22 µM (active),inactive,0.0268 µM (active),inactive,inactive,inactive,0.0473 µM (active),-56.3% [at 42.5 µM]
CN=C(N)NC(=O)Nc1c(C)cccc1C,inactive,,inactive,inactive,inactive,inactive,inactive,inactive,inactive,-0.434% [at 42.5 µM]
CCSC(=O)N(CC)CC,inactive,inactive,,inactive,inactive,inactive,inactive,inactive,,
CC12CC3CC(C)(C1)CC(N)(C3)C2,inactive,inactive,inactive,inactive,inactive,inactive,inactive,,inactive,-0.576% [at 42.5 µM]

SMILES,Potency [1],Potency [2],Potency [3],Potency [4],Potency [5],Potency [6],Potency [7],outcome [8],Potency [9],"activity change, positive = activation [10]"
CCCCCCCC(=O)Oc1c(Br)cc(C#N)cc1Br,inactive,inactive,,inactive,38.8 µM (active),inactive,inactive,,48.4 µM (active),-61.8%
Nc1c(Cl)cc(Cl)cc1[N+](=O)[O-],inactive,inactive,,inactive,inactive,inactive,inactive,inactive,inactive,-2%
CC(=O)N[C@@H](Cc1ccc(O)cc1)C(=O)O,inactive,inactive,inactive,inactive,,inactive,inactive,,inactive,1.4% [at 42.5 µM]
O=C(O)c1cc(Cl)cc(Cl)c1O,inactive,inactive,,inactive,inactive,inactive,inactive,inactive,inactive,0.37%
Oc1ccc2c(c1)Cc1ccccc1-2,inactive,inactive,,inactive,19.5 µM (active),inactive,inactive,inactive,inactive,
CC(=O)C(C)=O,inactive,inactive,inactive,inactive,inactive,inactive,inactive,,,
Nc1nc2ccc(OC(F)(F)F)cc2s1,inactive,inactive,inactive,inactive,,inactive,inactive,,,
CC(O)Cn1cnc2c1c(=O)n(C)c(=O)n2C (stereo unspecified),inactive,inactive,inactive,inactive,inactive,inactive,inactive,,inactive,0.481% [at 42.5 µM]
CC(C)c1ccc(C(=O)N=C(N)N)cc1S(C)(=O)=O,inactive,inactive,inactive,inactive,inactive,inactive,inactive,,,
CC(C)C(=O)OCCOc1ccccc1,inactive,,inactive,inactive,inactive,inactive,inactive,inactive,,
Cc1ccc2nc(N)[nH]c(=O)c2c1Sc1ccncc1,inactive,,inactive,,,inactive,inactive,inactive,,-24.3% [at 42.5 µM]
CC(CO)(CO)C(=O)O,inactive,,inactive,inactive,,inactive,inactive,inactive,inactive,-0.0649%
OCC(CO)n1cnc(-c2ccc(F)cc2)c1-c1ccnc(Oc2ccccc2)n1,inactive,,inactive,inactive,inactive,inactive,inactive,inactive,27.3 µM (active),-29%
CC(=O)NCCO,inactive,,inactive,inactive,inactive,inactive,inactive,inactive,,
Cc1cccc2sc(N)nc12,inactive,,inactive,inactive,inactive,inactive,inactive,inactive,,
O=C1OC(=O)c2c(Br)c(Br)c(Br)c(Br)c21,inactive,,inactive,inactive,inactive,inactive,inactive,inactive,,
CCCOC(=O)c1c(Cl)c(Cl)c(Cl)c(Cl)c1C(=O)OCCC,inactive,,inactive,inactive,inactive,inactive,inactive,inactive,inactive,6.22%
CC(CCc1ccc(O)cc1)NCCc1ccc(O)c(O)c1 (stereo unspecified),inactive,,inactive,inactive,inactive,inactive,inactive,inactive,inactive,-12.3% [at 42.5 µM]
Cc1cc([N+](=O)[O-])ccc1N,inactive,,inactive,inactive,inactive,inactive,inactive,inactive,,
CCCC(=O)OC(=O)CCC,inactive,,inactive,inactive,,inactive,inactive,inactive,,
Nc1ccc(NC(=O)c2ccc(N)cc2)cc1,inactive,,inactive,inactive,,inactive,inactive,inactive,inactive,
CCOC(=O)Oc1ccc(CCNC(=O)[C@H](CCSC)NC(C)=O)cc1OC(=O)OCC,inactive,,inactive,inactive,inactive,inactive,inactive,inactive,,
CC(C)OC(=O)c1ccccc1C(=O)OC(C)C,inactive,,inactive,inactive,inactive,inactive,inactive,inactive,,
CC1=C2[C@@H]([C@H](C)CC[C@H]2/C=C(\C)C(=O)O)[C@H](O)C1,inactive,,inactive,inactive,inactive,inactive,inactive,inactive,,
